Measurements published in PubChem BioAssay AID687020 (Broad Institute, 2013).
Hit rate of the full screen: of about 1,400 compounds, about 100 (7.1%) were called active. No rule for the calls is given here. A selection follows. Measured potencies and affinities stand elsewhere.

test: viability loss in Vero cells – cell-based, plate reader, cherry-pick samples, cytotoxicity control, dose response (AID 687020); details: series mostly up to 19.5 µM;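 also: compounds incubated with cells for three days before luminescence read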

SMILES	outcome
Cc1noc(C)c1NC(=O)N(C)C[C@H]1OCCCC[C@H](C)Oc2ccc(NC(=O)NC(C)C)cc2C(=O)N([C@H](C)CO)C[C@@H]1C	inactive
CCOC(=O)c1cn(CC)c2cc3c(cc2c1=O)OCO3	inactive
Cc1ccc(NC(=O)c2cc(-c3cc(Cl)ccc3C)n[nH]2)cc1NS(C)(=O)=O	inactive
O=C(NCc1ccccc1)[C@H]1CCCN1C(=O)[C@@H]1CCCN1C(=O)c1ccc(Cl)cc1Cl	inactive
O=C(NCc1ccccc1)c1ccccc1	inactive
Cc1noc(C)c1NC(=O)Nc1cccc2c1O[C@@H](CN(C)S(=O)(=O)c1ccc(F)cc1)[C@@H](C)CN([C@@H](C)CO)C2=O	inactive
Fc1ccc(CNC2CCN(Cc3ccccc3)CC2)cc1	inactive
C=CCOc1ccccc1CNn1c(C)n[nH]c1=S	inactive
CN(Cc1ccccc1)C(=O)c1nc[nH]c1C(=O)N1CCN(C(=O)OC(C)(C)C)CC1	inactive
COC(=O)C[C@H]1CC[C@H]2[C@@H](COc3ccc(NC(=O)c4cnccn4)cc3C(=O)N2C)O1	inactive
CCCCOc1ccc(C(=O)NCCOc2cccc(OC)c2)cc1	inactive
CS(=O)(=O)NCc1ccc(C(=O)NCCOc2ccccc2)cc1	inactive
Cc1c(Cl)cccc1NC(=O)CNC(=O)C1CC(=O)N(C2CCCC2)C1 (centres undefined)	inactive
Cc1noc(C)c1NC(=O)Nc1ccc2c(c1)C(=O)N([C@@H](C)CO)C[C@H](C)[C@@H](CN(C)C(=O)CCCN(C)C)OCCCC[C@@H](C)O2	inactive
CN(C)CCCNC(=O)OC1CC2CC1[C@H]1CCCCN1C2=O (some centres undefined)	inactive
CCCNC(=O)OC1CC2CC1[C@H]1CCCCN1C2=O (some centres undefined)	inactive
O=C(NCc1ccccn1)C(=O)NCC1OCCN1S(=O)(=O)c1ccc(Br)cc1 (centres undefined)	inactive
COc1ccc(Cl)cc1NC(=O)CN(C)C(=O)C1COc2ccccc2O1 (centres undefined)	inactive
Cc1noc(C)c1S(=O)(=O)Nc1ccc2c(c1)C(=O)N([C@@H](C)CO)C[C@@H](C)[C@H](CN(C)C(=O)Nc1ccccc1)OCCCC[C@@H](C)O2	inactive
Cc1cc(C)n2c(Nc3ccc4c(c3)OCCO4)c(CC(C)C)nc2n1	inactive
Cc1cc(C)n2c(NC3CCCCC3)c(-c3ccccn3)nc2n1	inactive
Cc1ccc(S(=O)(=O)N2CCN(C(=O)C(O)c3ccccc3)CC2)cc1 (centres undefined)	inactive
COC(=O)C[C@@H]1OC[C@H](Cc2ccccc2)N1S(=O)(=O)c1ccc(C)cc1	inactive
Cc1ccc(S(=O)(=O)N2CCN(C(=O)COC(=O)Cc3ccc(Cl)cc3)CC2)c(C)c1	inactive

SMILES	outcome
COc1ccc(C(C(=O)NCc2ccccc2)n2c(-c3ccncc3)nc3ccccc32)cc1 (centres undefined)	inactive
CN(C)c1ccc(CNS(=O)(=O)c2ccc3c(c2)C(C)(C)C(=O)N3C)cc1	inactive
C[C@H]1CCCCO[C@H](CN(C)S(=O)(=O)c2ccc(Cl)cc2)[C@@H](C)CN([C@@H](C)CO)C(=O)c2cc(NC(=O)Cc3ccccc3)ccc2O1	inactive
COc1ccccc1CCNS(=O)(=O)CCNC(=O)c1ccc2c(c1)OCO2	inactive
COc1ccc(C2=Nn3c(nnc3-c3ccccc3Cl)SC2)cc1OCC1CC1	inactive
COc1ccc(OC)c(S(=O)(=O)N2CCN(c3c(C)cccc3C)CC2)c1	inactive
COc1ccc(-c2cnc3c(NC(C)=O)cc(-c4ccccc4OC)cn23)cc1OC	inactive
CCCNC(=O)N1C[C@H](O)COC[C@@H]2O[C@@H](CC(=O)N3CCOCC3)CC[C@H]21	inactive
COc1ccc(C(C)(NC(C)=O)c2nc(-c3cccc(F)c3)cs2)cc1 (centres undefined)	inactive
O=C(CCc1nc2ccccc2c(=O)[nH]1)N1CCCc2ccccc21	inactive
C[C@@H]1CN([C@@H](C)CO)C(=O)c2cc(C#CCc3ccccc3)cnc2O[C@@H]1CN(C)C(=O)C1CCOCC1	inactive
c1ccc(-c2csc(-c3ccc(-c4csnn4)cc3)n2)cc1	inactive
O=C(NCC1CC1)C1(S(=O)(=O)c2ccccc2)CC=CC1	inactive
CCOC(=O)CN1CC23C=CC(O2)C(C(=O)NCCc2ccccc2)C3C1=O (centres undefined)	inactive
CCOC(=O)N1CCN(Cc2nc3cc(NC(=O)CC)ccc3n2CC)CC1	inactive
COc1cc(NC(C)=O)c2ncccc2c1Br	inactive
COc1ccc(CN2CCC[C@]3(N[C@H](c4ccc(OC)cc4)[C@@H]4C(=O)N(C)C(=O)[C@@H]43)C2=O)cc1	inactive
O=C(O)CNC(=O)c1ccc(NS(=O)(=O)c2ccc3ccccc3c2)cc1	inactive
Cc1cc(Br)ccc1NC(=O)CN(C)C(=O)COc1cccc2c1OC(C)(C)C2	inactive
O=C1N2CCCCC1(c1ccccc1)CCCC2	inactive
COCCCN1C(=O)C(CC(=O)NC2CCCCC2)CC(C(=O)N(C(C)C)C(C)C)=C1C (centres undefined)	inactive
COc1ccc(N(CC(=O)N2CCN(C)CC2)S(=O)(=O)c2cc(C)ccc2OC)cc1Cl	inactive
O=C(Nc1ccc(S(=O)(=O)NC2=NCCCCC2)cc1)c1cccs1	inactive
COc1ccc(-c2ccccc2)cc1NC(=O)c1cccs1	inactive

SMILES	outcome
CC(C)NC(=O)N(C)C[C@@H]1Oc2ccc(NC(=O)Cc3cn(C)c4ccccc34)cc2C(=O)N([C@@H](C)CO)C[C@H]1C	inactive
OC(COC(c1ccc(Cl)cc1)c1ccc(Cl)cc1)CN1CCN(c2ccccn2)CC1 (centres undefined)	inactive
CCN(CC)c1ccc(/C=N/N2C(=O)c3ccccc3C2=O)c(O)c1	inactive
CCc1ccccc1OCC(=O)NNCC(=O)Nc1cccc(C#N)c1	inactive
COc1cccc(NC(=O)CCN2C(=O)C3CC=CCC3C2=O)c1 (centres undefined)	inactive
CC(=O)N1[C@H](CO)[C@@H](c2ccc(-c3cccc(F)c3)cc2)[C@H]1CNC(=O)C1CC1	inactive
COc1ccc([C@H]2C[C@@H](n3cc(C4CC4)nn3)[C@H](O)CN2Cc2cccs2)cc1	inactive
C[C@H](NC(=O)C1CCN(S(=O)(=O)c2ccccc2)CC1)C(=O)NCc1cccnc1	inactive
COc1ccc(C(=O)N2CCCCC2c2cc(C(=O)NCc3cccnc3)no2)cc1 (centres undefined)	inactive
CC(C)[C@H](NC(=O)c1cccs1)C(=O)N1CCC[C@H]1C(=O)NCc1ccccc1	inactive
O=C(Nc1ccc2c(c1)CCC2)c1ccccc1	inactive
CN1CCC(=O)N([C@H](COc2ccccc2)Cc2ccccc2)CC1	inactive
Cc1cccc(C(=O)OCC(=O)NCc2ccc(Cl)cc2)c1	inactive
CSc1ccccc1OCc1cc(C(=O)N2CCc3[nH]cnc3C2c2ccccn2)no1 (centres undefined)	inactive
CN1C(c2ccccc2)CCOS1(=O)=O (centres undefined)	inactive
C=CCOc1ccc(CNCc2cccnc2)cc1OCC	inactive
Cc1nc2c(OCCC3CCCCC3)cccn2c1N(C)C(=O)CCC1CCCC1	inactive
Cc1ccc(-c2nc3ccccc3n2C(C(=O)NC(C)(C)C)C2CC2)cc1 (centres undefined)	inactive
Cc1csc(-c2nc3ccccc3n2C(C(=O)NC(C)(C)C)c2ccccc2)c1 (centres undefined)	inactive
CCOc1ccc(OCC(=O)N(C)c2c(N)n(Cc3ccccc3)c(=O)[nH]c2=O)cc1	inactive
CC#CCN1C(=O)N[C@@H](c2ccccc2)C(C(=O)OC)=C1C	inactive
C[C@@H]1CN([C@H](C)CO)C(=O)c2cc(NC(=O)c3ccncc3)ccc2O[C@@H](C)CCCCO[C@H]1CN(C)C	inactive
COc1ccc2c(=O)cc(-c3ccncc3)oc2c1OC	inactive
CCOC(=O)C1=C(C)NC(=O)C(C#N)C1c1ccncc1 (centres undefined)	inactive

SMILES	outcome
Cc1cc(OCC(=O)NC2CC(C)(C)NC(C)(C)C2)c(C)cc1Br	inactive
CCc1cc(=O)oc2cc(OCC(=O)NC3CC(C)(C)NC(C)(C)C3)ccc12	inactive
CCOC(=O)C1(Cc2ccccc2C)CCCN(C(=O)c2cc(C3CC3)[nH]n2)C1 (centres undefined)	inactive
N#CC(Cc1ccccc1OC(F)F)c1nc2ccccc2[nH]1 (centres undefined)	inactive
CC(=O)NC[C@H]1[C@H](c2ccc(-c3ccccc3F)cc2)[C@@H](CO)N1C(=O)C1CC1	inactive
O=C(COC(=O)c1ccc2c(c1)OCO2)NC1CCCCC1	inactive
COCCNC(=O)C1(C)CCCN(C(=O)c2ccc(C(F)(F)F)cc2)C1 (centres undefined)	inactive
CO[C@@H]1CN(C)C(=O)c2cc(NC(=O)c3ccccc3)ccc2OC[C@H](C)N(C(=O)C2CC2)C[C@@H]1C	inactive
O=C(O)C1CCCCC1C(=O)N1CCN(S(=O)(=O)c2ccc(F)cc2)CC1 (centres undefined)	inactive
COc1cc(C(=S)N2CCCCC2)ccc1OCC(=O)Nc1ccc(F)cc1	inactive
O=C(NCCCC1CCCC1)C1CCC(=O)N(Cc2cccc(C(F)(F)F)c2)C1 (centres undefined)	inactive
COc1ccc(NC(=O)Nc2ccc3c(c2)C(=O)N([C@@H](C)CO)C[C@H](C)[C@H](CN(C)Cc2ccc(C(=O)O)cc2)OCCCC[C@H](C)O3)cc1	inactive
O=C1NC[C@H](Cc2ccccc2)N(CC2CCN(CCCCc3ccccc3)CC2)C1=O	inactive
O=C1[C@@H](Oc2ccccc2)[C@@H](c2ccncc2)N1c1ccccc1	inactive
COc1cccc(OCc2cc(C(=O)N(C)CCC3CCCCO3)no2)c1 (centres undefined)	inactive
COc1cc(C(=S)N2CCCC2)ccc1OCc1ccc(C)cc1	inactive
O=S(=O)(NCCC1=CCCCC1)c1ccc(Br)cc1	inactive
F[B-](F)(F)c1cnc2ccccc2c1	inactive
Cn1cccc1C(=O)OCC(=O)NC(=O)c1ccc(Cl)cc1	inactive
C[C@H](CO)N1C[C@H](C)[C@@H](CN(C)C(=O)Nc2ccc(C(F)(F)F)cc2)OCCCC[C@H](C)Oc2ccc(NS(=O)(=O)c3cccs3)cc2C1=O	inactive
Cc1noc(C)c1NC(=O)Nc1ccc2c(c1)C(=O)N([C@@H](C)CO)C[C@@H](C)[C@@H](CN(C)Cc1ccccc1)OCCCC[C@@H](C)O2	inactive
CNC[C@@H]1OCCCC[C@H](C)Oc2ccc(NS(=O)(=O)c3c(C)noc3C)cc2C(=O)N([C@@H](C)CO)C[C@H]1C	inactive
